# Columns and labels:
# Conditions in all cases: concentration: 1 μM, replicates: in singlicate; n = 1
# TNNI3K = test system: TNNI3K
# TRKA = test system: T1, TRKA
# T1 construct: gene NTRK1
# TRKB = test system: TRKB
# TRKC = test system: T2, TRKC
# T2 construct: gene NTRK3
# TRPM6 = test system: TRPM6
# TSSK1B = test system: TSSK1B
# TSSK3 = test system: TSSK3
# TTK = test system: TTK
# TXK = test system: TXK
# [1] = test system: TYK2(JH1domain-catalytic)
# [2] = test system: TYK2(JH2domain-pseudokinase)
# TYRO3 = test system: TYRO3
# ULK1 = test system: ULK1
# ULK2 = test system: ULK2
# ULK3 = test system: ULK3
# VEGFR2 = test system: T3, VEGFR2
# T3 construct: gene KDR
# VPS34 = test system: T4, VPS34
# T4 construct: gene PIK3C3
# VRK2 = test system: VRK2
# WEE1 = test system: WEE1
# WEE2 = test system: WEE2
# 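Note: KINOMEscan kinase panel screen.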
SMILES,%Inh (TNNI3K) [%],%Inh (TRKA) [%],%Inh (TRKB) [%],%Inh (TRKC) [%],%Inh (TRPM6) [%],%Inh (TSSK1B) [%],%Inh (TSSK3) [%],%Inh (TTK) [%],%Inh (TXK) [%],%Inh [1] [%],%Inh [2] [%],%Inh (TYRO3) [%],%Inh (ULK1) [%],%Inh (ULK2) [%],%Inh (ULK3) [%],%Inh (VEGFR2) [%],%Inh (VPS34) [%],%Inh (VRK2) [%],%Inh (WEE1) [%],%Inh (WEE2) [%]
Nc1ncc(-c2ccc3nccc(-c4ccncc4)c3c2)cc1S(=O)(=O)N1CCOCC1 [GSK1627798],0,90.2,90.7,74,0,0,0,8,0,0,21,0,0,0,6,0,93.3,0,0,3
COc1ccc(-c2coc3ccc(-c4nnc(SCc5ccc(OC)c(C(F)(F)F)c5)o4)cc23)cc1,0,5,10,0,1,0,0,1,0,27,1,16,0,6,16,17,11,0,0,0
Cl.Cl.NCC(NCc1ccc(-c2ccnc3[nH]ccc23)s1)c1ccccc1 (centres unmarked) [GSK1321565],0,98.5,72,70,0,38,16,0,25,80,43,0,67,9,15,17,7,20,13,0
CN(c1ccc(NC(=O)Nc2cc(C(F)(F)F)ccc2F)cc1)c1ccnc(Nc2ccc(S(N)(=O)=O)cc2)n1 [GW809893],93.3,100,97.6,98.7,31,5,9,22,26,44,12,77,17,3,76,88,4,0,0,11
CC(=O)Nc1nc2cnc(Nc3cc(NC(=O)c4cccc(C5(C#N)CC5)c4Cl)ccc3C)nc2s1,18,0,0,0,0,0,0,21,33,0,0,15,0,6,0,40,22,0,0,32
COc1cc(Nc2nccc(-c3c(-c4cccc(NC(=O)c5c(F)cccc5F)c4)nn4ncccc34)n2)cc(OC)c1OC [GSK327238],55,48,0,0,54,11,19,10,93.6,88,0,100,14,0,30,96.1,11,11,10,5
COc1cc(Nc2nccc(N3CCC(NC(=O)Nc4cccc(C(C)=O)c4)C3)n2)cc(OC)c1OC (centres unmarked) [GSK1379753],9,62,63,92.3,41,6,9,21,0,45,19,0,18,0,78,0,0,0,6,0
Cc1occc1-c1ncc(OC[C@@H](N)Cc2c[nH]c3ccccc23)cc1-c1ccc2[nH]nc(C)c2c1.O=C(O)C(F)(F)F [GSK682037],5,33,13,0,0,16,13,22,47,7,0,0,4,0,3,7,3,78,5,8
O=C(Nc1cccc(-c2nn3ccccc3c2-c2ccnc(Nc3cccc(F)c3)n2)c1)c1c(F)ccc(F)c1Cl [GSK357952],0,11,0,0,32,0,6,28,67,11,0,81,21,0,13,12,22,0,0,3
COC(=O)Nc1nc2cc(Oc3ccc(NC(=O)Nc4cc(C(F)(F)F)ccc4F)cn3)ccc2[nH]1.Cl.Cl [GW681170],92.9,100,97.4,97,29,0,16,43,0,14,12,0,0,0,13,55,8,22,7,0
Nc1ncnc2c1nc(-c1ccccc1)n2-c1ccccc1 [SKF-97293],0,37,48,36,50,2,22,0,15,68,54,9,51,35,50,23,44,36,4,0
COc1cc(Nc2ncc3c(C)nc(-c4cc5ccccc5[nH]4)n3n2)cc(OC)c1OC [GW869516],33,4,0,0,0,6,0,36,10,0,82,32,48,51,20,0,0,0,36,85
COCCOCCOc1cc2ncc3c4ccc(C#N)cc4[nH]c3c2cc1OC,9,98,90,78,0,0,0,26,4,0,41,8,79,99.4,65,0,0,9,3,15
Cl.c1ccc(-c2ccc3c(Nc4ccc5[nH]ccc5c4)ccnc3c2)nc1 [GW440138],0,0,9,23,0,0,5,0,0,29,27,0,0,0,6,98.3,0,40,8,6
COc1ccc(Nc2nccc(NCCNC(=O)c3cc4ccccc4s3)n2)cc1 [GSK1379896],13,18,0,0,34,0,20,0,0,25,0,11,14,0,0,0,18,17,14,0
O=C(Nc1ccccc1F)NC1CCN(c2ccnc(Nc3ccc(F)cc3)n2)CC1 [GSK1379800],0,0,0,6,0,1,22,0,46,28,43,0,0,0,6,0,0,4,21,0
Cl.NC(=O)c1cccc(Nc2nccc(Nc3ccc(Oc4c(Cl)cccc4Cl)c(Cl)c3)n2)c1 [GW659009],0,20,7,11,36,8,88,10,0,21,0,0,35,0,4,0,0,2,0,0
c1ccc(-c2cnc3nccnn23)cc1 [AH20685],0,0,17,0,29,0,9,0,0,0,3,0,5,0,0,0,0,0,33,0
O=C(Nc1cccc(Oc2ccc3nc(NC(=O)C4CC4)cn3n2)c1)c1ccccc1C(F)(F)F,4,0,0,0,0,7,0,26,17,5,0,36,0,0,1,99.8,0,0,22,0
Oc1cc(Nc2ccnc3cc(I)ccc23)ccc1F [GW552771],2,0,23,26,26,6,13,0,94.5,32,25,54,9,0,29,31,0,36,0,0

SMILES,%Inh (TNNI3K) [%],%Inh (TRKA) [%],%Inh (TRKB) [%],%Inh (TRKC) [%],%Inh (TRPM6) [%],%Inh (TSSK1B) [%],%Inh (TSSK3) [%],%Inh (TTK) [%],%Inh (TXK) [%],%Inh [1] [%],%Inh [2] [%],%Inh (TYRO3) [%],%Inh (ULK1) [%],%Inh (ULK2) [%],%Inh (ULK3) [%],%Inh (VEGFR2) [%],%Inh (VPS34) [%],%Inh (VRK2) [%],%Inh (WEE1) [%],%Inh (WEE2) [%]
Fc1ccc(-c2ncn(C3CCNCC3)c2-c2ccnc(Oc3ccc(-c4ccccc4)cc3)n2)cc1 [SB-245391],42,13,0,19,19,0,15,22,8,32,84,0,54,26,46,12,30,41,0,58
COc1ccc(Nc2nccc(N3CCC(NC(=O)Nc4cccc(OC)c4)C3)n2)cc1 (centres unmarked) [GSK1379742],0,54,40,76,0,0,18,0,0,24,5,0,0,0,17,17,16,0,52,13
CN(C)Cc1ccc(-c2ccc3c(Nc4ccc(Oc5ccccn5)cc4)ccnc3c2)o1 [GW567148],0,100,31,35,52,0,6,0,0,30,18,38,19,0,5,17,0,4,0,2
CCS(=O)(=O)c1ccc(OC)c(Nc2nccc(-c3c(-c4cccc(NC(=O)c5c(F)cccc5F)c4)nn4ncccc34)n2)c1 [GSK326180],15,0,5,0,55,23,12,0,15,0,26,0,12,0,25,16,0,0,17,5
O=C(O)C(F)(F)F.O=C(O)C(F)(F)F.O=c1[nH]ccc2nc(N[C@@H]3CCCNC3)nc(Nc3ccc(S(=O)(=O)N4CCOCC4)cc3)c12 [GSK2177277],15,100,92.5,98,19,95.1,99.7,96.8,35,99.7,93.2,15,100,88,99.9,74,91.5,77,66,13
O=C(NC1CCN(c2ccnc(Nc3ccc(F)cc3)n2)C1)c1cc2ccccc2s1 (centres unmarked) [GSK1379716],4,10,0,8,22,5,19,17,8,2,31,0,0,1,32,0,38,0,50,0
CNC(=O)c1ccccc1Nc1nc(Nc2ccc(N3CCOCC3)cc2)ncc1Cl.Cl [GSK1576028],50,100,96.6,97.1,75,15,17,95,97.6,99.9,99.7,85,99.6,81,99.8,90,0,21,99.7,100
Cc1ccc(C)c(NC(=O)NC2CCN(c3ccnc(Nc4ccc(F)cc4)n3)C2)c1 (centres unmarked) [GSK1379720],4,0,51,65,14,0,15,13,16,36,48,0,0,0,10,0,0,45,4,0
Cl.c1ccc(-c2ccc3c(Nc4ccc5[nH]ncc5c4)ccnc3c2)nc1 [GW440137],0,0,16,17,25,12,7,3,74,14,32,0,12,0,11,66,0,0,0,5
CSc1cccc2c(-c3ccncn3)c(-c3ccc(F)cc3)nn12 [GW514786],6,16,0,0,17,0,22,8,0,0,24,0,0,0,3,0,14,23,6,1
Cc1ccc(C(=O)Nc2ccc(Nc3ccnc4cc(-c5nccs5)ccc34)cc2O)cc1.Cl [GW494702],6,60,20,25,29,13,6,0,52,42,15,19,4,0,3,2,18,28,0,0
CC(=O)N1CCN(c2ccc(Nc3nccc(-c4sc(C(C)C)nc4-c4cccc(NS(=O)(=O)c5cccc(Cl)c5)c4)n3)cn2)CC1 [GSK1660437],22,45,0,0,41,10,4,56,20,29,0,40,37,4,62,26,0,0,0,0
COc1cccc(C(=O)Nc2cccc(Oc3ccc4nc(NC(=O)C5CC5)cn4n3)c2)c1,87,0,0,0,17,6,0,13,37,0,0,47,0,0,11,99.9,22,0,0,20
FC(F)(F)c1ccc(/C=C/c2cncnc2Nc2ccc3[nH]c(Cc4ccccc4)nc3c2)cc1 [GW709199],0,0,8,0,0,0,0,0,0,41,34,0,0,0,10,0,39,3,23,35
CCn1c(-c2nonc2N)nc2c(C#CC(C)(C)O)nc(OC[C@H](N)c3ccccc3)cc21 [GSK943949],0,18,0,18,0,49,82,15,8,19,0,0,0,0,1,1,16,0,1,2
O=C(Nc1cccc(-c2nn3ncccc3c2-c2ccnc(Nc3ccccc3)n2)c1)c1c(F)cccc1F [GSK198271],36,0,0,0,55,0,18,7,84,7,0,100,22,0,6,80,0,0,40,0
COc1cccc(NC(=O)NC2CCN(c3ccnc(Nc4cc(OC)c(OC)c(OC)c4)n3)C2)c1 (centres unmarked) [GSK1379763],0,54,63,89,3,3,20,5,1,20,38,0,3,0,88,43,20,0,20,0
CC(C)c1nc(-c2cccc(NS(=O)(=O)c3c(F)cccc3F)c2F)c(-c2ccnc(Nc3ccc(N4CCOCC4)nc3)n2)s1 [GSK2008607],92.7,87,0,51,57,0,34,82,95.2,94.9,17,100,63,83,98.9,94.5,0,0,0,0
C[C@@H]1CC[C@@H](C(=O)Nc2ccccc2)CN1c1cc(-c2ccc3c(N)n[nH]c3c2)nc(N)n1 [GSK2286062],0,12,0,13,0,0,0,9,0,15,2,0,8,0,4,0,0,1,0,0
CN1CCN(Cc2cccc(-c3ccc4c(Nc5ccc(Oc6ccccc6)cc5)ccnc4c3)c2)CC1 [GW578342],6,43,0,19,39,0,6,0,5,8,5,12,0,0,2,16,0,26,0,0
